Bioassay records from PubChem.
Cruzain inh noDet: qHTS Assay for Promiscuous and Specific Inhibitors of Cruzain (without detergent). Cruzipain (Trypanosoma cruzi), P25779. purified cruzain, Z-FR-AMC fluorescence, no detergent. Potency, µM, for the others: max response, negative = inhibition, actives largely listed as inhibitors. 200,000 compounds, 2.3% hits. AID 1476, 2009;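 note: plate controls were enzyme without inhibitor for no effect and buffer without enzyme for full effect; nearly all actives have a fitted effect of over 40% in size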
Target sequence (P25779 123-467 limits assumed): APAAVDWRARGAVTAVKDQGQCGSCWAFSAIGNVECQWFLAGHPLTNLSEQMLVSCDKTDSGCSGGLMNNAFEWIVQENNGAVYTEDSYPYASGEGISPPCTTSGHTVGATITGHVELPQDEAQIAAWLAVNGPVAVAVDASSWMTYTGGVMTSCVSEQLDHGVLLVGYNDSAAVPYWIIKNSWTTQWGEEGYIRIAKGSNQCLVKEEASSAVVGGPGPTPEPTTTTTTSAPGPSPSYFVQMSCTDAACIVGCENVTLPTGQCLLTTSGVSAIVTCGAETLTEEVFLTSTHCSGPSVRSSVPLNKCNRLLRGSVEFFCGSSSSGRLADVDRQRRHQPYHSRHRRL
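Detergent-free condition (0.00005% Triton X-100) in acetate buffer pH 5.5 with DTT. 1.5 nM enzyme and compound were pre-mixed 15 min, then 2 uM Z-FR-AMC substrate added; reaction progress from fluorescence change between first and third reads (60 s).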
Cruzain inh Det: qHTS Assay for Promiscuous and Specific Inhibitors of Cruzain (with detergent); Cruzipain (Trypanosoma cruzi), P25779; purified cruzain, Z-FR-AMC fluorescence, 0.01% Triton; Potency, µM, for inactives: max response, negative = inhibition, actives largely listed as inhibitors; 200,000 compounds, 0.43% hits;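 note: plate controls were neutral wells for no effect and buffer without enzyme for full effect; nearly all actives have a fitted effect of over 40% in size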
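Detergent-containing run (0.01% Triton X-100) in acetate buffer pH 5.5 with 5 mM DTT: enzyme at 1.5 nM final, 15 min compound preincubation at room temperature, then 2 uM Z-FR-AMC substrate. Activity taken as 60 s fluorescence increase at 360/450 nm.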
The depositor's hits bear a star; ? = inconclusive; ! = not confirmed by another sample. In the library only some 2.4% were active in any assay of this set; here they are far more common. Calls come from the whole dose curve; as a rule, active = well fitted curve in the direction sought with a large enough effect; inconclusive = small, poorly fitted or top-dose-only effect, or another doubt; inactive = no such curve, though single readings can be large; an effect the other way counts as inactive or inconclusive. Potency is the fitted concentration of half-maximal effect.

SMILES	Cruzain inh noDet	Cruzain inh Det
N#CCCn1c(SCC(=O)c2c[nH]c3ccccc23)nc2ccccc21	?	-6%
O=C(CN1C(=O)COc2ccc(S(=O)(=O)N3CCCC3)cc21)N1CCN(c2ccc(F)cc2)CC1	?	-4%
CCNc1ncc2ncc(=O)n(C3CC3)c2n1	-1%	2%
COc1ccc2c(c1)Cc1sc(NC(=O)c3ccc(Cl)cc3)nc1-2	3.2µM*	-7%
COc1ccc(CN(Cc2ccco2)C(=O)c2ccccc2F)cc1	-3%	-4%
Cc1cc(O)c(C(C[N+](=O)[O-])c2ccc(Cl)cc2)c(=O)o1 (configuration not stated)	-15%	0%
CC1=C(C(=O)Nc2c(C)cc(C)cc2C)C2(CCN(C(C)C)CC2)OC1=O	-7%	0%
COC(=O)c1ccccc1NC(=O)c1ccc(=O)n(Cc2cccc(C)c2)c1	-6%	0%
COCC(=O)Nc1ccc(Nc2ccccc2)cc1	25µM*	5%
Cc1ccc(OCC(=O)Nc2ccc3nc(SCC(N)=O)sc3c2)cc1	-12%	-2%
Cc1ccc(OCCCCn2c(-c3ccc(Cl)cc3)nc3ccccc3c2=O)cc1	-2%	-1%
O=C(c1cc2c(ccc3ccccc32)oc1=O)N1CCCC1	?	-27%
CC(=O)N1c2ccc(S(=O)(=O)N3CCCCCC3)cc2CC1C(=O)NCc1ccccc1 (configuration not stated)	1%	1%
CN(Cc1ccco1)c1ncncc1-c1ccc2c(c1)OCO2	3%	1%
O=C(O)COCC(=O)Nc1ccc2c(c1)CCC2	-11%	3%
CCOc1ccc(C2=Nn3c(nnc3-c3ccccc3)SC2)cc1Cl	20µM*	1%
COc1cc(NC(=O)CN2C(=O)NC(C)(c3ccc4ccccc4c3)C2=O)c(C)cc1[N+](=O)[O-] (configuration not stated)	20µM*	-8%
O=C(/C=C1\SC(=O)N(CC(=O)Nc2ccc(F)cc2)C1=O)Nc1ccc(Cl)cc1	25µM*	-1%
O/N=C/c1c[nH]c2ccccc12	-9%	-2%
C/C(=C/CCC(C)[C@H]1CC[C@@]2(C)C3=C(CC[C@]12C)[C@@]1(C)CCC(=O)C(C)(C)[C@@H]1CC3)C(=O)O (some centres not stated)	25µM*	-6%
Cn1c(=O)c2cc(S(=O)(=O)NC(Cc3ccccc3)C(=O)NCc3ccco3)ccc2n(C)c1=O (configuration not stated)	16µM*	20µM*
CCCCNc1nc(C)nc2c1nc(-c1ccccc1)n2C1CCN(Cc2ccccc2)C1 (configuration not stated)	-3%	4%
CCN(CC)S(=O)(=O)c1cccc(NC(=O)C2SC(=Nc3ccc(C)cc3C)C(C(=O)NC(C)COC)=C2N)c1 (configuration not stated)	-11%	1%
CCC1CCCCN1C(=O)CSc1nnc(-c2ccc(OC)c(OC)c2)o1 (configuration not stated)	-3%	-1%
COc1ccc(-c2cn3cccnc3n2)cc1NC(=O)c1cc(C)cc(C)c1	4%	-4%
SMILES	Cruzain inh noDet	Cruzain inh Det
CCCc1nnc2n1N=C(c1ccc(OC)c(OC)c1)CS2	9%	-5%
COc1ccc(OC)c(CNc2ncnc3onc(C)c23)c1	-5%	-2%
COc1ccc(-c2nnc3sc(-c4ccccn4)nn23)cc1	-9%	2%
O=C(NC(C(=O)N/N=C/c1ccccc1)c1n[nH]c(=O)c2ccccc12)c1ccccc1 (configuration not stated)	-13%	-9%
Cc1nc2c(ccc3nc(NC(=O)c4ccc5c(c4)OCCO5)sc32)s1	2%	14µM*
Cc1nc2cnc(Nc3ccccc3)nc2n(Cc2cccs2)c1=O	1%	1%
CCOC(=O)c1sc(N/N=C/c2ccccc2)nc1C	?	-6%
COC(=O)c1c(NC(=O)CS(=O)(=O)c2ccc(C)cc2)sc2c1CCCCC2	2.5µM*	-8%
COc1cc2c(cc1O)CC1c3c(cc(O)c(OC)c3-2)CCN1C (configuration not stated)	32µM*!	-4%
COC(=O)c1sc2nc(SCc3cccc(Cl)c3)n(N)c(=O)c2c1C	?	-12%
Cc1cc(C)cc(NC(=O)/C(C#N)=C/c2cn(CC(=O)NCc3ccco3)c3ccccc23)c1	16µM*	-2%
Cc1ccc2nc(COc3ccccc3NC(=O)c3ccccc3F)cc(=O)n2c1	-12%	3%
CCOc1ccc(CC(=O)NCc2ccc3c(c2)CCN3C(C)=O)cc1OCC	8%	2%
CN(C)c1cc(-c2cccc(NS(C)(=O)=O)c2)ncn1	16µM*	13µM*
C/C(=N\NC(=O)CSCc1ccc(Cl)cc1)c1ccc(NC(=O)c2ccccc2)cc1	25µM*	-4%
Cc1cc(=O)oc2c(N)c(O)ccc12	-16%	2%
O=C(Nc1ccc(Br)cc1)c1ccc(F)c(S(=O)(=O)N2CCCc3ccccc32)c1	?	0%
O=[N+]([O-])c1cc(/C=N\Nc2nccs2)ccc1O	32µM*	18µM*
C/C=C1\C(=O)C[C@H]2[C@@H]3CCC4=CC(=O)CC[C@]4(C)[C@H]3CC[C@]12C	-1%	-9%
CC1=CC(C)(C)n2c(O)c(C3=NC(=S)NC3=O)c3cc(OC(=O)c4cccc5ccccc45)cc1c32	3.2µM*	1%
O=C(COC(=O)CN1C(=O)c2ccccc2C1=O)Nc1ncc(Cl)cc1Cl	-20%	-6%
Cc1cc(C=C2C(=O)c3ccccc3C2=O)c(C)n1-c1ccccc1	?	-4%
Cc1ccc(NC(=S)N(Cc2cccs2)Cc2cc3cc(C)cc(C)c3[nH]c2=O)cc1	25µM*	-4%
O=c1cc(CN2CCN(c3ccccc3)CC2)c2c(ccc3ccccc32)o1	?	3%
O=C(NCc1cccc(Cl)c1)c1oc(=O)c2ccccc2c1-c1ccccc1	18%	2%
SMILES	Cruzain inh noDet	Cruzain inh Det
Cc1ccccc1OCC(=O)Nc1ccc(OCc2cc(=O)n3ccsc3n2)cc1	-12%	0%
CCOC(=O)c1nn2c(C(F)(F)F)cc(-c3ccc(C)cc3)nc2c1Cl	-14%	0%
CCOc1ccccc1CNC(=O)c1cc2oc3ccccc3c2n1CC	32µM*	-17%
O=C(NCc1ccccc1Cl)c1cc(=O)[nH]c2ccc(S(=O)(=O)N3CCCCC3)cc12	6%	-1%
Cn1c(SCc2cc(=O)c3cc(Cl)ccc3[nH]2)nnc1-c1ccccc1	2%	5%
COc1cccc(NS(=O)(=O)c2ccc3[nH]cc(C(=O)NCCc4ccccc4)c(=O)c3c2)c1	13µM*	-2%
COc1ccc(/C=C/C=N/NC(=O)COc2ccc(OC)cc2)cc1	0%	-5%
Cc1ccn2c(Nc3c(C)cccc3C)c(-c3ccc(Cl)s3)nc2c1	10µM*	-12%
O=C(NCCc1ccccc1)C1CCN(S(=O)(=O)c2cccc3nsnc23)CC1	-6%	2%
